# Results filed as inconclusive are left out. This is one part of the list. Where a call stands in place of a potency, no number is given. Active and inactive are the calls of the source. Calls follow the shape of the dose curve; as a rule, active = well fitted curve in the direction sought with a large enough effect; inconclusive = small, poorly fitted or top-dose-only effect, or another doubt; inactive = no such curve, though single readings can be large; an effect the other way counts as inactive or inconclusive.
# Legend:
# [1] = biological target: Cytochrome P450 2C9 (Homo sapiens) (UniProt P11712); assay: qHTS Assay for Inhibitors and Substrates of Cytochrome P450 2C9 (AID 883); also: potency is read from the fitted curve at half-maximal effect; nearly all actives have a fitted effect of over 60% in size
# Sequence of Cytochrome P450 2C9 (Homo sapiens) (P11712 whole entry, looked up): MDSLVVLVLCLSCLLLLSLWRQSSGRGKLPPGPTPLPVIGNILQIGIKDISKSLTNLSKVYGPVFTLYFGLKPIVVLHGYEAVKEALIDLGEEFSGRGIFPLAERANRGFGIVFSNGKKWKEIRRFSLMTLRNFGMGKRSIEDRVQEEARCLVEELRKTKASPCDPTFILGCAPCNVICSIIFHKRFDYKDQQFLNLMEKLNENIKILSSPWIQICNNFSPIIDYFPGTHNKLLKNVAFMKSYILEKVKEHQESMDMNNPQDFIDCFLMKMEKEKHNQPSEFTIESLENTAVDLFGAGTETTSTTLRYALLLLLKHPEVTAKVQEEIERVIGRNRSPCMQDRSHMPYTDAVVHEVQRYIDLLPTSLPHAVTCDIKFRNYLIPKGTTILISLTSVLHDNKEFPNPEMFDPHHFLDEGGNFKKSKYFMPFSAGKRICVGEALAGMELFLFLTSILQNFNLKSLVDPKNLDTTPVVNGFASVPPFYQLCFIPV
# Method in brief: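 Inhibition of CYP2C9 is scored as loss of luminescence, with 57uM sulphaphenazole defining 100% inhibition. Substrate Luciferin-H is used at 100uM, equal to its KM; enzyme at 10nM in 25mM KPO4, 60 min at 37C with NADPH regeneration.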
# [2] = biological target: Cytochrome P450 3A4 (Homo sapiens) (UniProt P08684); assay: qHTS Assay for Activators of Cytochrome P450 3A4 (AID 885); also: nearly all actives have a fitted effect of over 65% in size
# Sequence of Cytochrome P450 3A4 (Homo sapiens) (P08684 whole entry, looked up): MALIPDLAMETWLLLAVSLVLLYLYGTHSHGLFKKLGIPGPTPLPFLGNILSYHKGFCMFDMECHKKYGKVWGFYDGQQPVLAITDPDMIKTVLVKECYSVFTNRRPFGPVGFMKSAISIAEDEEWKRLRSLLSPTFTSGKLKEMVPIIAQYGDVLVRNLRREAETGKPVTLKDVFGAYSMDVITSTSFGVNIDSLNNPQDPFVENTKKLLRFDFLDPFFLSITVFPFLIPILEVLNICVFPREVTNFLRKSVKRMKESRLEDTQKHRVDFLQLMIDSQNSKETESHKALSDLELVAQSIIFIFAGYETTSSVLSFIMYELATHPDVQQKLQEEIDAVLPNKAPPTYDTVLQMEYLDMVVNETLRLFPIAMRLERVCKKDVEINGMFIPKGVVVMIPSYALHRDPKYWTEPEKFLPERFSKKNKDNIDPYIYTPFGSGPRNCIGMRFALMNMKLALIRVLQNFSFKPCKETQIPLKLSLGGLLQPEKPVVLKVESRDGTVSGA
# Method in brief: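 20nM CYP3A4 + 25uM Luciferin-PPXE (=KM), 200mM KPO4; cpd 10 min RT; NADPH regen, 60 min RT; stop w/ detection buffer, 20 min; luminescence. Normalized to 57 uM ketoconazole.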
# [3] = biological target: Cytochrome P450 2C19 (Homo sapiens) (UniProt P33261); assay: qHTS Assay for Inhibitors and Substrates of Cytochrome P450 2C19 (AID 899); also: potency is read from the fitted curve at half-maximal effect; nearly all actives have a fitted effect of over 60% in size
# Method in brief: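 5nM enzyme + 10uM Luciferin-H EGE (=KM), 50mM KPO4; cpd pin-transferred, 10 min 37C; NADPH regen, 60 min 37C; stopped w/ luciferin detection reagent, 20 min; luminescence. Normalized to 57uM ketoconazole (AC100).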
# [4] = qHTS for Inhibitors of the vitamin D receptor (VDR): Hit Validation using a Texas Red Assay (AID 602201); also: potency is read from the fitted curve at half-maximal effect
# Method in brief: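 After a 2-hour room-temperature incubation, polarization of Texas-Red emission was read (Ex 595 nm/Em 615 nm). Final mix contained 7 nM Texas Red, 1.5 uM VDR-LBD and LG19078.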
# [5] = biological target: DNA polymerase iota (Homo sapiens) (UniProt Q9UNA4); assay: qHTS for Inhibitors of Polymerase Iota: Confirmatory Assay for Cherry-picked Compounds (AID 720496); settings: Pol iota primer extension, TAMRA/BHQ fluorescence; also: potency is read from the fitted curve at half-maximal effect
# Sequence of DNA polymerase iota (Homo sapiens) (Q9UNA4 whole entry, looked up): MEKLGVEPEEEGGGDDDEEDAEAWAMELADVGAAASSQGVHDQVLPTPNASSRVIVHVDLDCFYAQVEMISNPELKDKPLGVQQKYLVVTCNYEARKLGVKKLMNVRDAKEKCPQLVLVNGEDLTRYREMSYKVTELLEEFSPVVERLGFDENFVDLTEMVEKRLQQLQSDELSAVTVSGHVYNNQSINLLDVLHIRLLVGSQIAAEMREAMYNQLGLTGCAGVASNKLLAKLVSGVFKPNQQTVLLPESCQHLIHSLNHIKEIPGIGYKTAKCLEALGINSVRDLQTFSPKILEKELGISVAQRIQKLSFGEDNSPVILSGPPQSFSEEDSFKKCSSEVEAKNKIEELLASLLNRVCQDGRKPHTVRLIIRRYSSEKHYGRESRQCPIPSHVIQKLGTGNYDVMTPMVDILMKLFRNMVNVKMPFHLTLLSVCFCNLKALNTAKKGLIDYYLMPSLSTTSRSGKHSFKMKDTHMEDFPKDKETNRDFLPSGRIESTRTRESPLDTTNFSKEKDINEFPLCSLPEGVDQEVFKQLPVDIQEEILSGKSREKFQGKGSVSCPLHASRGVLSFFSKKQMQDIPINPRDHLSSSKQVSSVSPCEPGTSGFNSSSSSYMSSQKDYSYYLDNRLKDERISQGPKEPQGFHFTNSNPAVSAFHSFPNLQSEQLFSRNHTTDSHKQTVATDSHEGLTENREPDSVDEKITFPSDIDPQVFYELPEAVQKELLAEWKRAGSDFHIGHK
# Method in brief: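 Recombinant human Pol iota (10 nM) was preincubated with compound for 15 min at room temperature, then 50 nM final primer/template substrate was added; the substrate carried a TAMRA-labeled reporter strand and a BHQ-2-quenched template. Fluorescence was read at 0 and 10 min.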
# [6] = biological target: Bifunctional 3'-5' exonuclease/ATP-dependent helicase WRN (Homo sapiens) (UniProt Q14191); assay: qHTS for Inhibitors of WRN Helicase: Confirmatory Assay for Cherry-picked Compounds. (AID 720497); also: series mostly up to about 57 µM; nearly all actives have a fitted effect of over 65% in size
# Sequence of Bifunctional 3'-5' exonuclease/ATP-dependent helicase WRN (Homo sapiens) (Q14191 whole entry, looked up): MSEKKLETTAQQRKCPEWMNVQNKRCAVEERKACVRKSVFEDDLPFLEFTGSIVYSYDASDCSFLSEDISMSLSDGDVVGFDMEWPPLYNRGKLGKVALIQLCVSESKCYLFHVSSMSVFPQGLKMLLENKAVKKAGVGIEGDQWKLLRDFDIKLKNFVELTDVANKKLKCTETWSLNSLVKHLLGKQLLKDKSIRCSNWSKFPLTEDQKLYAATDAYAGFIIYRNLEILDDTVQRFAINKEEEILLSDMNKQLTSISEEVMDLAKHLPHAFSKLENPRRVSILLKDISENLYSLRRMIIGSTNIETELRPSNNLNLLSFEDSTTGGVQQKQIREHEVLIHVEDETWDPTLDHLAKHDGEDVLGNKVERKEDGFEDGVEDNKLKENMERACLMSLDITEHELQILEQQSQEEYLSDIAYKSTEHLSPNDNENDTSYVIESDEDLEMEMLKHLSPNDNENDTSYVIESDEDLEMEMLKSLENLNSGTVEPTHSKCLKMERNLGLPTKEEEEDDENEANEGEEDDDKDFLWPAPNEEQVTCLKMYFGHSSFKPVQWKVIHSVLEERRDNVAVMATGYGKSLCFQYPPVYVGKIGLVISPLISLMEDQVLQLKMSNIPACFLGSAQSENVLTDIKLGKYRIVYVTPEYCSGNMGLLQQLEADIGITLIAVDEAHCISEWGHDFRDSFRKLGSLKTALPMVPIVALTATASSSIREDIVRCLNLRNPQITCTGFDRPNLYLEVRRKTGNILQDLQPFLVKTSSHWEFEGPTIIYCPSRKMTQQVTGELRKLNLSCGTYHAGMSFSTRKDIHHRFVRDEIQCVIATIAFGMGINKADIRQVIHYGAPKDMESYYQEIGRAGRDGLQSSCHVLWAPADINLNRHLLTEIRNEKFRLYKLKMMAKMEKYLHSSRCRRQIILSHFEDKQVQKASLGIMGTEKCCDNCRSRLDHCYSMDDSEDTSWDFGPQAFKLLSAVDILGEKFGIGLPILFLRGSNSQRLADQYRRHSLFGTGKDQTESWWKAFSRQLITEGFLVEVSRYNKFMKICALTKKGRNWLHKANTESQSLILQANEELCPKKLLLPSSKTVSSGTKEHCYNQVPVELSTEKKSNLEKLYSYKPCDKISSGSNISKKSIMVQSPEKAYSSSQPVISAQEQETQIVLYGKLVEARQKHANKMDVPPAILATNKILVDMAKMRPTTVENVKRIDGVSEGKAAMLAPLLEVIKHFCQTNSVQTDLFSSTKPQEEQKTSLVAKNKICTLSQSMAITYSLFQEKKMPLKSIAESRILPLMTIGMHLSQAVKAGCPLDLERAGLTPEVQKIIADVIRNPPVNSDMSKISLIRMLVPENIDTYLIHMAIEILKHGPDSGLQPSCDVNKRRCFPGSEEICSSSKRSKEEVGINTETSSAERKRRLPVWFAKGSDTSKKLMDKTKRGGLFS
# Method in brief: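 Kinetic fluorescence unwinding readout (525/598 nm) of a forked duplex oligonucleotide substrate, 100 nM, with 2 mM ATP and 20 nM WRN. Compounds were added 15 min before substrate at room temperature. Activity was scaled between uninhibited enzyme and buffer-only controls.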
# [7] = qHTS for Inhibitors of WRN Helicase: Thiazole Orange DNA Binding Counterscreen (AID 720499);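 also: drop in dye fluorescence marks compound binding to DNA; nearly all actives have a fitted effect of over 60% in size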
# Method in brief: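 DNA-intercalating dye assay: pintool-added compounds meet 50 nM DNA pre-stained with 100 nM ThO; 15 min at RT; fluorescence 480/530 nm. Inactivity is desired.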
# [8] = biological target: DNA polymerase eta (Homo sapiens) (UniProt Q9Y253); assay: qHTS for Inhibitors of Polymerase Eta: Confirmatory Assay for Cherry-picked Compounds (AID 720502); settings: Pol eta primer extension, TAMRA/BHQ fluorescence, 10 min; also: potency is read from the fitted curve at half-maximal effect
# Sequence of DNA polymerase eta (Homo sapiens) (Q9Y253 whole entry, looked up): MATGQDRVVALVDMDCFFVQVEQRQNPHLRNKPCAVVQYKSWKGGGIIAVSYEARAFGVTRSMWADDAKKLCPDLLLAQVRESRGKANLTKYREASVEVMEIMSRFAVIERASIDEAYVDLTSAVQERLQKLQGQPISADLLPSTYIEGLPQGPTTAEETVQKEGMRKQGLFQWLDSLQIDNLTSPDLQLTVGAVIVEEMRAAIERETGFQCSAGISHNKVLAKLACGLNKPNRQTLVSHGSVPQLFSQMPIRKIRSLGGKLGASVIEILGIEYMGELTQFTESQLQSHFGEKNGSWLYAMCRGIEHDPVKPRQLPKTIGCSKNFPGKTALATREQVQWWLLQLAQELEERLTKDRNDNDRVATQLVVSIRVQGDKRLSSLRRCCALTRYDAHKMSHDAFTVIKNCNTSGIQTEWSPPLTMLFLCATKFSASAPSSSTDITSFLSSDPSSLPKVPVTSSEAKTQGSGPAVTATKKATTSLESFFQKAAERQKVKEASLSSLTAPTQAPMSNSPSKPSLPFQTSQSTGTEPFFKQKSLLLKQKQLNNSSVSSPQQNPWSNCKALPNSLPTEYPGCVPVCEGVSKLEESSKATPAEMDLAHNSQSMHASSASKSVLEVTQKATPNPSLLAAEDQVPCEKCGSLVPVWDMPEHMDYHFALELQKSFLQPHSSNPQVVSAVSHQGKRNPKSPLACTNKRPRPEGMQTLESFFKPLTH
# Method in brief: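 Enzyme at 10 nM is mixed with pin-transferred compound and left 15 min at room temperature. Substrate (50 nM final) is then added, and plates are read at 0 min and after 10 min.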
# [9] = Confirmation and Secondary Assay for Modulators of Hemoglobin Beta Chain Splicing at IVS2 654 locus (AID 910);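 also: HeLa cells stably carrying EGFP split by mutant beta-globin IVS2-654 intron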
# Method in brief: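 Readout: per-well total peak green fluorescence (488 nm ex, 500–520 nm em) from objects 5–250 µm, reflecting correct splicing of an EGFP-654 reporter. Compounds were applied for 2 days at 37 °C to overnight-plated HeLa EGFP-654 cells; controls were DMSO and 500 nM IVS2-654 PNA.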
# [10] = Confirmation and Secondary Assay for Modulators of Hemoglobin Beta Chain Splicing at IVS2 705 locus (AID 930);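 also: HeLa cells stably expressing the EGFP-705 splicing reporter; GFP fluorescence per well restored by corrected splicing of the IVS2-705 intron in EGFP; series mostly up to about 46 µM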
# Method in brief: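 HeLa cells stably carrying EGFP interrupted by mutant beta-globin intron 2 (IVS2-705) treated 2 days at 37C with compound; 500 nM antisense PNA as control. Correct splicing read as total peak GFP intensity per well by laser-scanning cytometry.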
# [11] = biological target: Tumor susceptibility gene 101 protein (Homo sapiens) (UniProt Q99816); assay: qHTS Assay for Iinhibitors of HIV-1 Budding by Blocking the Interaction of PTAP/TSG101: Hit Validation (AID 651600); also: nearly all actives have a fitted effect of over 70% in size; also: potency is read from the fitted curve at half-maximal effect
# Sequence of Tumor susceptibility gene 101 protein (Homo sapiens) (Q99816 whole entry, looked up, the tested form may be a part): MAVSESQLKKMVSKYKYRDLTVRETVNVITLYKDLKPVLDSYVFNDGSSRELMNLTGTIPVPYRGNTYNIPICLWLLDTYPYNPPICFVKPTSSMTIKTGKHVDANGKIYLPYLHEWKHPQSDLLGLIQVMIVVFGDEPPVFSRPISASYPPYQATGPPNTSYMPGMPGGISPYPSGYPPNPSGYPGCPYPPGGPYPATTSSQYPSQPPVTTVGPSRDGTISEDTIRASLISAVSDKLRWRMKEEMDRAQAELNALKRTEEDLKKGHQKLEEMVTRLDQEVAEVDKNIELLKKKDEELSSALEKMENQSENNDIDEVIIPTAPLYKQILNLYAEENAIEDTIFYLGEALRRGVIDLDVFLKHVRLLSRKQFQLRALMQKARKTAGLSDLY
# Method in brief: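 Tsg101 binding domain 10 uM + FITC-PTAP peptide 50 nM (final), 10 mM HEPES pH 7.5/0.15 M NaCl/0.01% Tween 20/3 mM EDTA/0.1 mM TCEP; 20 min RT; FP read, FITC filters.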
# [12] = qHTS for Inhibitors of Ubiquitin-specific Protease USP2a Using CHOP2 as the Reporter: K633 Counterscreen (AID 652168); also: series mostly up to about 57 µM
# Method in brief: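 Cell-free interference counterscreen without USP2a: compounds pinned into enzyme-free buffer (20 mM Tris pH 8, 2 mM beta-mercaptoethanol, 0.05% Chaps), then DiUb K48-4IQF substrate added (100 nM stock); fluorescence read kinetically, Ex 525/Em 598.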
# [13] = qHTS for Inhibitors of Ubiquitin-specific Protease USP2a Using CHOP2 as the Reporter: Cytotox Assay (AID 652170); also: series mostly up to about 46 µM; nearly all actives have a fitted effect of over 70% in size
# Method in brief: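 HCT116 human colon cancer cells, 600 per well in DMEM with 10% FBS, exposed to compounds for 72 hr at 37 deg C. ATP measured by CellTiter-Glo luminescence, normalized to DMSO cells and no-cell background.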
# [14] = biological target: Ubiquitin carboxyl-terminal hydrolase 2 (Homo sapiens) (UniProt O75604); assay: qHTS for Inhibitors of Ubiquitin-specific Protease USP2a Using CHOP2 as the Reporter: K484 Substrate (AID 652173);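 also: cleavage of internally quenched K48 di-ubiquitin substrate measured as rising fluorescence over time; nearly all actives have a fitted effect of over 70% in size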; also: potency is read from the fitted curve at half-maximal effect
# Sequence of Ubiquitin carboxyl-terminal hydrolase 2 (Homo sapiens) (O75604 whole entry, looked up): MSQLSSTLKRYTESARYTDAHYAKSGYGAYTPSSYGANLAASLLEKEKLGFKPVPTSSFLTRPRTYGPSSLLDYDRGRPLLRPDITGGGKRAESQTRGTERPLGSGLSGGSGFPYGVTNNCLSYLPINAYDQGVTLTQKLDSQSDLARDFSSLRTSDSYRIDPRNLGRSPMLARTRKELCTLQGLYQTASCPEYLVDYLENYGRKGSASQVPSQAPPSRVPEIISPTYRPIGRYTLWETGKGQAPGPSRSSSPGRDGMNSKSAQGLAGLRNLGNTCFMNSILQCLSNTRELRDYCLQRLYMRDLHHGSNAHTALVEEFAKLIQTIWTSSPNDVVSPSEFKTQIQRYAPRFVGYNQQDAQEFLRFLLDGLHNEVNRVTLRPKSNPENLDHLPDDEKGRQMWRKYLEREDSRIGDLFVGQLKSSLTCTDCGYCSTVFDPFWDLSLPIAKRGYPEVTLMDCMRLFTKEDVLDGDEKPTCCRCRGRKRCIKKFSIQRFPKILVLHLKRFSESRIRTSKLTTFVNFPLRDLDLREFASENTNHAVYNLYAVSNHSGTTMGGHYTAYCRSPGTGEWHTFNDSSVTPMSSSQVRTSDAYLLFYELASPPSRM
# Method in brief: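 USP2 (dispensed at 5 nM) was pinned with compounds, then DiUb K48 internally quenched fluorescent substrate (dispensed at 100 nM) was added. The buffer was 20 mM Tris pH 8, 2 mM beta-mercaptoethanol and 0.05% CHAPS. Cleavage was read kinetically as rising fluorescence, Ex 525/Em 598.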
smiles,measurement,setting,value
COC(=O)[C@@]1(Cc2ccc(OC)cc2)[C@H]2c3cc(C(=O)N4CCCC4)n(CCCNc4ncc(C(F)(F)F)cc4Cl)c3C[C@H]2CN1C(=O)c1ccccc1,Potency,[1],7.94 µM (active)
same,Potency,[2],inactive
same,Potency,[3],3.16 µM (active)
CC(=O)N(C1=C(Cl)C(=O)c2ccccc2C1=O)c1ccc(C(=O)O)cc1,Potency,[4],3.55 µM (active)
same,Potency,[5],67 µM (active)
same,Potency,[6],inactive
same,Potency,[7],inactive
same,Potency,[8],26.9 µM (active)
CCC(=O)OCC(=O)C1(OC(=O)CC)C(C)CC2C3CCC4=CC(=O)C=CC4(C)C3(Cl)C(O)CC21C (stereo not drawn),outcome,[9],inactive
same,outcome,[10],inactive
CSCC(C)N1CCC(n2nccc2NC(=O)CCCc2ccccc2)CC1 (stereo not drawn),Potency,[11],13 µM (active)
Cc1c(N=C2N=C(NC(=O)c3ccc(F)cc3)c3ccccc32)c(=O)n(-c2ccccc2)n1C,Potency,[11],inactive
CCN(CC)C(=O)[C@H]1CC(CC(=O)NCc2cccc(C(F)(F)F)c2)C(=O)N2CCc3c([nH]c4ccc(OC)cc34)[C@]12C (stereo partly drawn),Potency,[11],inactive
Cn1cnc(S(=O)(=O)Nc2cnccc2C(=O)Nc2nc(-c3ccccc3)cs2)c1,outcome,[12],inactive
same,Potency,[13],inactive
same,Potency,[14],19.3 µM (active)
COCCNC(=S)N/N=C/c1c2ccccc2cc2ccccc12,Potency,[11],inactive
CC(=O)Nc1ccc(NC(=O)c2cc(-c3ccc(C)c(C)c3)nc3ccccc23)cc1,outcome,[12],inactive
Cc1ccc(S(=O)(=O)Nc2cnccc2C(=O)Nc2nc(C(=O)O)cs2)cc1,outcome,[12],inactive
O=C1/C(=N\S(=O)(=O)c2cccs2)C([n+]2cccc(Cc3ccccc3)c2)=C([O-])c2ccccc21,Potency,[11],16.3 µM (active)
CCN(CC)C(=O)C1CCC(C(=O)Nc2ccc([S+](=O)([O-])Nc3nccs3)cc2)CC1 (stereo not drawn),outcome,[12],inactive
same,Potency,[13],inactive
same,Potency,[14],inactive
